FLuc inh-1: Photinus pyralis luciferase inhibition. P08659. purified P. pyralis luciferase, luminescence, biochemical. Potency, µM (series often up to 115 µM), most hits filed as inhibitors. 76,000 compounds, 2.5% hits. AID 1347043; also: % is scaled to controls: 0 for no effect and ±100 for the full control effect; nearly all actives have a fitted effect of over 65% in size
Target sequence (P08659 whole entry, looked up): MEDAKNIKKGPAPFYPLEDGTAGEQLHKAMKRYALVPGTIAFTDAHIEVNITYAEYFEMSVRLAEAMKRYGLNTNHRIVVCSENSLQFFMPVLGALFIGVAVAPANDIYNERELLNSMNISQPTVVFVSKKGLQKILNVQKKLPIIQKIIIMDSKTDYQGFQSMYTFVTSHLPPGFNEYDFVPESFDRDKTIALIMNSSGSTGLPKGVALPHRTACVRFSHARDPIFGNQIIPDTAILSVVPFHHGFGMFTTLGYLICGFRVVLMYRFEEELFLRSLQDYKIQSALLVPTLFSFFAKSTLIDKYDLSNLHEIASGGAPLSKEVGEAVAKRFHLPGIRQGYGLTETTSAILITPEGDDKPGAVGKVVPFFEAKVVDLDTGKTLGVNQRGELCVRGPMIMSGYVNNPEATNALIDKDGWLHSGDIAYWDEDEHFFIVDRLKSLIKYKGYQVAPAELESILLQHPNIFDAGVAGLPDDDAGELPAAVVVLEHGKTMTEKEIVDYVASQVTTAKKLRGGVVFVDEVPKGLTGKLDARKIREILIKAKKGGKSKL
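Purified P. pyralis luciferase (10nM final) in 50mM Tris acetate pH 7.5, 10mM Mg acetate, 0.01% Tween-20, 0.05% BSA with 10uM D-luciferin and 10uM ATP. Compounds titrated qHTS. Luminescence imaged on CCD.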
hNpr1 antagonist: blocks ANP-stimulated signaling of human Npr1 receptor. Potency, µM (series often up to 46.3 µM), inactives show at the highest dose activity change, negative = inhibition, usual class: inhibitors. 76,000 compounds, 1.6% hits. HEK293 hNpr1 GloSensor cGMP, ANP-stimulated luminescence; calls by dose curve; also: % is scaled to controls: 0 for no effect and ±100 for the full control effect; nearly all actives have a fitted effect of over 60% in size
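HEK293 cells stably expressing human Npr1 and cGMP GloSensor pGS-40F, loaded 2 h with 2% GloSensor reagent, given compound 30 min at room temperature. Luminescence read before and 20 min after 0.1 nM hNppA.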
HEK cytotox: cytotoxic compounds in HEK 293 cells; 94,000 compounds, 6.6% hits; Potency, µM (series often up to 115 µM), for the others: at the top dose activity change, negative = cytotoxicity, usual class: inhibitors; HEK 293 viability, ATP luminescence (CellTiter-Glo), 48-72 h; AID 1345083; also: % is scaled to controls: 0 for no effect and ±100 for the full control effect; nearly all actives have a fitted effect of over 60% in size
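HEK 293 cells at 250 cells/well were exposed to compounds by pintool transfer for 48 or 72 hr at 37 degree Celsius, 5% CO2. Viability was read as ATP-coupled luminescence with CellTiter-Glo after 10 min at room temperature.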
3T3 cytotox: kills NIH 3T3 cells. NIH 3T3 viability, CellTiter-Glo ATP luminescence, 48-72 h. Potency, µM (top dose mostly 96.7 µM), for the others: at the top dose activity change, negative = cytotoxicity, usual class: inhibitors. 94,000 compounds, 4.3% hits; also: % is scaled to controls: 0 for no effect and ±100 for the full control effect; nearly all actives have a fitted effect of over 55% in size
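Cytotoxicity was measured by CellTiter-Glo ATP luminescence after 48 or 72 h compound exposure at 37 °C. Mouse NIH 3T3 fibroblasts were seeded at 400 cells/well and dosed by 23 nL pin transfer.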
FLuc SDR no ATP: firefly luciferase binding stabilization, ATP absent; Purified FLuc-C-HiBiT, Nano-Glo HiBiT luminescence, no ATP; shares compounds with FLuc inh-1; 1,300 compounds, 7.8% hits; Potency, µM (highest dose often 32.7 µM), for inactives: at the top dose activation (signal gain), hits mostly activators; AID 1963318; also: nearly all actives have a fitted effect of over 55% in size
FLuc SDR ATP: firefly luciferase binding stabilization, ATP added. 1,300 compounds, 8.7% hits. AID 1963319. purified FLuc-C-HiBiT + ATP, HiBiT complementation luminescence. shares compounds with FLuc inh-1. Potency, µM (top dose mostly 32.7 µM), for the others: at the top dose activation (gain of signal), most hits filed as activators;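 also: signal reports ligand binding via conformational change of the enzyme rather than luciferase catalysis; % of control where 0% means no effect; nearly all actives have a fitted effect of over 55% in size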
FLuc inh-2: firefly luciferase enzyme inhibition | purified FLuc-C-HiBiT enzyme, luciferin luminescence | Potency, µM (series often up to 32.7 µM), inactives show at the highest dose activity change, negative = inhibition, hits mostly inhibitors | 1,300 compounds, 42% hits | AID 1963320 | shares compounds with FLuc inh-1; also: % is scaled to controls: 0 for no effect and ±100 for the full control effect; nearly all actives have a fitted effect of over 70% in size
* = called active by the depositor; [ ] = another dose, or the depositor's remark. Rows were chosen to be rich in hits. Some 11% of all compounds tested hit in one or more screens of this group. Unless noted, calls follow the shape of the dose curve; as a rule, active = well fitted curve in the direction sought with a large enough effect; inconclusive = small, poorly fitted or top-dose-only effect, or another doubt; inactive = no such curve, though single readings can be large; an effect the other way counts as inactive or inconclusive. Potency is read from the fitted curve at half-maximal effect.

O=C(NC1CCCCCC1)C1CCN(C(=O)c2ncn3c2COC(c2ccccc2)C3)CC1 (stereo not drawn) was read as FLuc inh-1 13µM*, hNpr1 antagonist -2%, HEK cytotox 11%, 3T3 cytotox inactive, FLuc SDR no ATP 13%, FLuc SDR ATP inconclusive and FLuc inh-2 7.9µM*.
`O=C(O)c1ccc(-c2noc(-c3ccccc3C(F)(F)F)n2)cc1` gave FLuc SDR no ATP 14%, FLuc SDR ATP inconclusive and FLuc inh-2 inconclusive.
Screening Cc1nc(N2CCC(C(=O)NCc3ccccc3Cl)CC2)cc(C(F)(F)F)n1 returned FLuc inh-1 inactive, hNpr1 antagonist inconclusive, HEK cytotox inconclusive and 3T3 cytotox inconclusive.
For O=C(NCCc1ccccc1Cl)c1ccc2c(c1)nc1n2CCCCC1 the results were FLuc SDR no ATP 3.9µM*, FLuc SDR ATP inconclusive and FLuc inh-2 1.1µM*.
`COc1ccc(-c2nc(-c3cccc(C(=O)O)c3)no2)cc1` gave FLuc SDR no ATP 1.1µM*, FLuc SDR ATP 0.0031µM* and FLuc inh-2 0.0025µM*.
Nc1ncnc2c1ncn2[C@@H]1O[C@H](CO)[C@@H](O)[C@@H]1O was read as FLuc SDR no ATP 11%, FLuc SDR ATP 11% and FLuc inh-2 -9%.
Screening O=C1c2cnc(-c3cccc(F)c3)nc2OCCN1c1ccccc1 returned FLuc inh-1 0.89µM*, hNpr1 antagonist -29%[70.6 µM], HEK cytotox 100µM*, 3T3 cytotox inconclusive, FLuc SDR no ATP inconclusive, FLuc SDR ATP inconclusive and FLuc inh-2 14µM*.
`CN1C[C@@H](NS(=O)(=O)c2ccc(C#N)cc2)C[C@H]1c1nc(-c2ccc(Cl)cc2)no1` gave FLuc inh-1 10µM*, hNpr1 antagonist inconclusive, HEK cytotox inconclusive, 3T3 cytotox inconclusive, FLuc SDR no ATP 4%, FLuc SDR ATP 4% and FLuc inh-2 inconclusive.
For COc1ccc(NC(=O)N2CCc3c(C(=O)NCCN4CCCCCC4)cccc32)cc1 the results were FLuc inh-1 1.6µM*, hNpr1 antagonist 10µM*, HEK cytotox inconclusive, 3T3 cytotox -23%, FLuc SDR no ATP inconclusive, FLuc SDR ATP 0.79µM* and FLuc inh-2 0.56µM*.
Screening Cc1cccc(NC(=O)N2CCc3c(C(=O)N4CCN(C)CC4)cccc32)c1 returned FLuc inh-1 7.1µM*, hNpr1 antagonist -25%, HEK cytotox inconclusive, 3T3 cytotox -10%, FLuc SDR no ATP 22%, FLuc SDR ATP 2.5µM* and FLuc inh-2 1.8µM*.
For O=C(Nc1cccc(-c2ccc(N3CCOCC3)nn2)c1)Nc1cccc(C(F)(F)F)c1 the results were FLuc inh-1 1.8µM*, hNpr1 antagonist 11µM*, HEK cytotox 28µM*, 3T3 cytotox inconclusive, FLuc SDR no ATP inconclusive, FLuc SDR ATP 18% and FLuc inh-2 5µM*.
`Cc1cccc(CN2CCCN(S(C)(=O)=O)C(c3ccccc3)CC(=O)NCC2)c1` (stereo not drawn) gave FLuc inh-1 inactive, hNpr1 antagonist 4%, HEK cytotox -28% and 3T3 cytotox inconclusive.
Screening Fc1ccc(CN2CCNc3cnc(OCc4cccnc4)cc3C2)cc1F returned FLuc inh-1 inactive, hNpr1 antagonist inconclusive, HEK cytotox inconclusive and 3T3 cytotox inconclusive.
For Cc1ccc(-n2cc(CN3CCn4nc(C(O)c5nccn5C)cc4C3)cn2)cc1 (stereo not drawn) the results were FLuc inh-1 inconclusive, hNpr1 antagonist 6%, HEK cytotox -8% and 3T3 cytotox -23%.
COc1cccc(-c2ncc3c(n2)OCCN(c2ccccc2)C3=O)c1 was read as FLuc inh-1 0.4µM*, hNpr1 antagonist 8.9µM*, HEK cytotox 10µM*, 3T3 cytotox 8.9µM*, FLuc SDR no ATP 3.2µM*, FLuc SDR ATP inconclusive and FLuc inh-2 1.8µM*.
Cc1nc2cc(-c3cccc(F)c3)nn2c(C)c1CCC(=O)NC1CCCCC1 was read as FLuc SDR no ATP 12%, FLuc SDR ATP inconclusive and FLuc inh-2 inconclusive.
For CC(C)CNc1ccc2c(n1)C(C)(C(=O)NC1COC1)CN(Cc1ccccc1)C2 (stereo not drawn) the results were FLuc inh-1 inactive, hNpr1 antagonist -11%[70.6 µM], HEK cytotox inconclusive and 3T3 cytotox inconclusive.
`COc1ccc(Nc2nc(-c3cccc(OC)c3)no2)cc1` gave FLuc inh-1 2.5µM*, hNpr1 antagonist inconclusive, HEK cytotox inconclusive, 3T3 cytotox -64%, FLuc SDR no ATP 21%, FLuc SDR ATP 16% and FLuc inh-2 7.9µM*.
For CCN1CCN(C(=O)Cn2c(C)ccc(NC(=O)Nc3ccc(C)cc3)c2=O)CC1 the results were FLuc inh-1 4.5µM*, hNpr1 antagonist -7%, HEK cytotox -14%, 3T3 cytotox -2%, FLuc SDR no ATP inconclusive, FLuc SDR ATP inconclusive and FLuc inh-2 5µM*.
`O=C(NC1CN(c2ccnc3ccnn23)C1)C1CCCC1` gave HEK cytotox inactive and 3T3 cytotox 0%[138 µM].
`Cc1nnc2ccc(N3CCCN(C(=O)C4CCCC4)CC3)nn12` gave HEK cytotox -4% and 3T3 cytotox -4%.
For c1ccc(-c2noc(-c3ccc4ccccc4c3)n2)cc1 the results were FLuc SDR no ATP 36%, FLuc SDR ATP inconclusive and FLuc inh-2 0.7µM*.
Cc1ccccc1-c1[nH]nc2ncc(-c3cccnc3)nc12 was read as FLuc inh-1 inactive, hNpr1 antagonist -5%[70.6 µM], HEK cytotox inconclusive and 3T3 cytotox inconclusive.
For CCOc1cc(C(=O)Nc2ccc(-c3nc4ccccc4s3)cc2Cl)cc(OCC)c1OCC the results were FLuc SDR no ATP 17%, FLuc SDR ATP 12% and FLuc inh-2 inconclusive.
CCc1noc(CC2CCOC3(CCN(S(=O)(=O)c4cc(F)ccc4C)CC3)C2)n1 (stereo not drawn) was read as FLuc inh-1 inactive, hNpr1 antagonist inconclusive, HEK cytotox inconclusive and 3T3 cytotox inconclusive.
CC(C)Cc1noc(-c2ccc(N3CCC(O)CC3)nc2)n1 was read as FLuc inh-1 0.79µM*, hNpr1 antagonist 8.9µM*, HEK cytotox -27%, 3T3 cytotox inconclusive, FLuc SDR no ATP 24%, FLuc SDR ATP inconclusive and FLuc inh-2 5.6µM*.

Source: PubChem BioAssay
